In the supplement of paper PMC3545927:
The list shows a part of the results. The true hit rate is not given.

Biological target: furin, P09958
Test: furin cleavage Z-score vs untreated control; higher = more cleavage, active = 3.5 or more, inactive = 1 or less, 8 variable residues between constant flanks
Outline: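 Purified furin cleaved 8-mer peptides that were fused to a cDNA oligonucleotide and held on magnetic beads by their N-terminus. Each 0.01 ml reaction used a 1:10 enzyme:substrate ratio in 50 mM HEPES pH 7.5 with CaCl2 and NaCl and ran 7.5, 15 or 30 min. Released DNA was adapter-tagged by PCR and sequenced, and read counts gave abundance. The cleavage Z-score came from log counts against furin-free reactions, lowess-adjusted and scaled by median absolute deviation.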

furin, P09958, sequence (P09958 whole entry): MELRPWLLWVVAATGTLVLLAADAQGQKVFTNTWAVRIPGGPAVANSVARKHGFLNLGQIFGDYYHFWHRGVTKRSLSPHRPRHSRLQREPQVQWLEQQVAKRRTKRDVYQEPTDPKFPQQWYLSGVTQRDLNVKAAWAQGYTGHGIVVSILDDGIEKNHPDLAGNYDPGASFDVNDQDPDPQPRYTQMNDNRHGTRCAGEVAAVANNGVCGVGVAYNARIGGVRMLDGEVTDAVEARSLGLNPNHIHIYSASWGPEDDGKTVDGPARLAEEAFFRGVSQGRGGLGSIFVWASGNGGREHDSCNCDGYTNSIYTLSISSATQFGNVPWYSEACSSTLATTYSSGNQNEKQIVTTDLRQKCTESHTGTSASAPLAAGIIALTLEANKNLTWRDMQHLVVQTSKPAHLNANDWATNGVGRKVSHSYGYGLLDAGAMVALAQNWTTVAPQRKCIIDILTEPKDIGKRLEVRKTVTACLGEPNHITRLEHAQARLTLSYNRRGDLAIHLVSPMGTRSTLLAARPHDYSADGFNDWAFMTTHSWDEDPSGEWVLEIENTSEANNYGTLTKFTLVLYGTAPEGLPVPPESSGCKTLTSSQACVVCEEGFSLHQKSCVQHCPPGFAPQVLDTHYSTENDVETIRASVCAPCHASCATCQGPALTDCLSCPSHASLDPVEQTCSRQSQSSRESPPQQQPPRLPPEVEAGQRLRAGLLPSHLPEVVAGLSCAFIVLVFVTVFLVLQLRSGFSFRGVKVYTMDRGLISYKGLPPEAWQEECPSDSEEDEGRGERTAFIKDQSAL

Row | Sequence | furin cleavage Z-score (7.5 min) | furin cleavage Z-score (15 min) | furin cleavage Z-score (30 min)
1 | CAEAEVPCHRAGNASASA [HC2443] | 1.31 | 1.69 | -0.0334 (inactive)
2 | CAPLEVVTSTAGNASASA [HC2279] | 0.247 (inactive) | 0.62 (inactive) | 0.87 (inactive)
3 | CAKPAIIPDRAGNASASA [HC1006] | -0.622 (inactive) | 0.0184 (inactive) | -0.00549 (inactive)
4 | CAGAVQNEITAGNASASA [HC975] | -1.74 (inactive) | -0.537 (inactive) | -1.39 (inactive)
5 | CAGCPPDSDAAGNASASA [HC1348] | 0.143 (inactive) | -0.261 (inactive) | -1.34 (inactive)
6 | CARQRRHPELAGNASASA [FS-2763] | 2.08 | 1.42 | 4.23 (active)
7 | CARQRRSHVLAGNASASA [FS-2766] | 2.3 | 4.17 (active) | 4.75 (active)
8 | CARQRRPWEPAGNASASA [FS-2366] | -0.356 (inactive) | -0.595 (inactive) | -1.76 (inactive)
9 | CARQRRSSGHAGNASASA [FS-3164] | 6.61 (active) | 6.83 (active) | 6.04 (active)
10 | CARQRRVAGLAGNASASA [FS-2767] | -1.21 (inactive) | -0.684 (inactive) | 1.04
11 | CASRSLTPCTAGNASASA [HC719] | -0.572 (inactive) | -2.71 (inactive) | 0.443 (inactive)
12 | CANYATGNLPAGNASASA [HC242] | -0.747 (inactive) | 0.727 (inactive) | -1.07 (inactive)
13 | CAFRRRGRRSAGNASASA [FS-1325] | 7.29 (active) | 7.04 (active) | 5.71 (active)
14 | CAYHFRGRRSAGNASASA [FS-1438] | 8.22 (active) | 8.64 (active) | 7.23 (active)
15 | CAKRRRGRKSAGNASASA [FS-679] | 0.804 (inactive) | 2.45 | 1.45
16 | CARMKRIFYRAGNASASA [FS-3162] | 0.804 (inactive) | 2.26 | -0.0374 (inactive)
17 | CAVKKRKGRVAGNASASA [FS-922] | 3.3 | 4.91 (active) | 6.5 (active)
18 | CARMKRAGRVAGNASASA [FS-1751] | 5.19 (active) | 5.19 (active) | 5.87 (active)
19 | CACVVIVGRVAGNASASA [HC1000] | 0.746 (inactive) | -1.22 (inactive) | 1.75
20 | CAEVVRSTWVAGNASASA [HC130] | -1.7 (inactive) | -0.333 (inactive) | -1.26 (inactive)
21 | CALVNLLPAIAGNASASA [HC1100] | 1.21 | 0.684 (inactive) | 0.808 (inactive)
22 | CARNLGKVIDAGNASASA [HC219] | -0.809 (inactive) | 0.0222 (inactive) | -1.18 (inactive)

Row | Sequence | furin cleavage Z-score (7.5 min) | furin cleavage Z-score (15 min) | furin cleavage Z-score (30 min)
23 | CATQGCNCSIAGNASASA [HC311] | -0.897 (inactive) | -0.922 (inactive) | -0.937 (inactive)
24 | CAGDGRSYRGAGNASASA [FS-529] | -0.56 (inactive) | -0.653 (inactive) | -0.179 (inactive)
25 | CAVMGRMKREAGNASASA [FS-892] | 13 (active) | 13.9 (active) | 9.25 (active)
26 | CARPRRMKREAGNASASA [FS-710] | 12.1 (active) | 12.6 (active) | 8.41 (active)
27 | CARMDRVKKEAGNASASA [FS-953] | 0.785 (inactive) | 2.5 | 3.22
28 | CARPRRTKKTAGNASASA [DV3] | 0.136 (inactive) | 1.59 | 1.15
29 | CARKRRAKREAGNASASA [FS-1650] | 13 (active) | 13.6 (active) | 9.6 (active)
30 | CAGKGRKYREAGNASASA [FS-125] | 8.32 (active) | 9.76 (active) | 7.89 (active)
31 | CAEVVTSYWVAGNASASA [HC2209] | -1.41 (inactive) | -1.3 (inactive) | -1.27 (inactive)
32 | CADLVGWPAPAGNASASA [HC714] | -0.648 (inactive) | -0.464 (inactive) | -1.65 (inactive)
33 | CAYHVTNDCPAGNASASA [HC261] | -0.934 (inactive) | -0.574 (inactive) | -0.88 (inactive)
34 | CAKKWRMKREAGNASASA [FS-809] | 12.2 (active) | 12.8 (active) | 10.8 (active)
35 | CANHLTPLRDAGNASASA [HC636] | -0.625 (inactive) | -0.983 (inactive) | -0.425 (inactive)
36 | CAPPPRRTRDAGNASASA [FS-840] | 7.22 (active) | 7.26 (active) | 5.47 (active)
37 | CAGRLRPLRDAGNASASA [FS-164] | 6.08 (active) | 7.11 (active) | 5.86 (active)
38 | CAPWQRVDRDAGNASASA [FS-843] | -0.541 (inactive) | 0.153 (inactive) | -0.511 (inactive)
39 | CALQGRSSRDAGNASASA [FS-357] | 0.94 (inactive) | 1.14 | 2.12
40 | CAAFGRRRRDAGNASASA [FS-639] | 6.8 (active) | 6.94 (active) | 5.25 (active)
41 | CASWLRDIWDAGNASASA [HC1148] | -1.29 (inactive) | -0.331 (inactive) | 0.22 (inactive)
42 | CAGQPRRSRDAGNASASA [FS-430] | 8.53 (active) | 9.91 (active) | 6.63 (active)
43 | CAASCRPLTDAGNASASA [HC389] | -0.403 (inactive) | -0.436 (inactive) | 0.514 (inactive)
